High-throughput results (PubChem BioAssay)
GLP-1R inv ag: GLP-1 receptor (human) inverse agonism. HEK293 GLP-1R CRE-luciferase, luminescence, 24 h; GLP-1R form is constitutively active. 410,000 compounds, 1.6% hits. P43220. Potency, µM (highest dose often 38.3 µM), hits mostly inhibitors; further: nearly all actives have a fitted effect of over 55% in size
Target sequence (P43220 whole entry, looked up): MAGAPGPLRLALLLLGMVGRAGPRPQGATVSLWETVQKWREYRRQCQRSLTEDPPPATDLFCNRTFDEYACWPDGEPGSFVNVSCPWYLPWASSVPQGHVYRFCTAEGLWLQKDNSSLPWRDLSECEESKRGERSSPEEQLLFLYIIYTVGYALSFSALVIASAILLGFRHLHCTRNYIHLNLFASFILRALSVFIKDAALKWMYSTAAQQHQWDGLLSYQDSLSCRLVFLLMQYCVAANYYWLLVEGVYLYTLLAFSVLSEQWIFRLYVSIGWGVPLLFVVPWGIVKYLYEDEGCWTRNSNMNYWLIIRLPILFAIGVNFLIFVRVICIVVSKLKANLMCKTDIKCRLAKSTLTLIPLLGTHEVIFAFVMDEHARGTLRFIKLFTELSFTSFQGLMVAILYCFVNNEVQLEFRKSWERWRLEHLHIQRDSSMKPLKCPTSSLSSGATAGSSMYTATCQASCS
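qHTS in 1536-well format: reporter HEK293 cells expressing constitutive GLP-1R activity in DMEM + 10% Nu serum, 24 hr with compounds at 37 deg C, luminescence read after 12 min with detection reagent.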
D3 antag: D3 dopamine receptor (human) antagonism. P35462. D3R cells, DiscoveRx beta-arrestin luminescence, antagonist mode; hits give low values. max response, negative = inhibition, %. 360,000 compounds, 2.5% hits; in the data active means max response below about -50%; inconclusive means no clear call, values can overlap the other calls
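Cells expressing the human receptor were seeded at 1500 cells/well, incubated overnight at 37 degrees C in 5% CO2, then exposed to library compounds with dopamine controls for 90 minutes at 37 degrees C before luminescent detection.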
ClpP mod: qHTS Assay for Activators of ClpP; ATP-dependent Clp protease proteolytic subunit (Bacillus subtilis (strain 168)), P80244; Potency, µM (titrated, usually from 57.5 µM); purified B. subtilis ClpP, FRET peptide cleavage, 20 min; 340,000 compounds, 1.9% hits; active means well fitted falling curve with a large enough effect; inconclusive means small, poorly fitted or top-dose-only effect; inactive means no such curve, though single readings can be large or run the other way; further: the source files actives as falling curves though it sought activators and does not explain the sign; nearly all actives have a fitted effect of over 65% in size
Target sequence (P80244 whole entry, looked up): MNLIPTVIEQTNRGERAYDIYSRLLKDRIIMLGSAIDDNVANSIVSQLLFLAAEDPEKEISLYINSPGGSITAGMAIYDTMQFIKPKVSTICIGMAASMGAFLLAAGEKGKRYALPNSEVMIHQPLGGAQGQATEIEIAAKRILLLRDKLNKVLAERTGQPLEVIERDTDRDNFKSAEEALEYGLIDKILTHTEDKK
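Purified B. subtilis ClpP, 10 microg/mL final in Tris/HCl pH8 with KCl, BSA, glycerol and Tween-20, cleaved an Abz/nitrotyrosine-quenched decapeptide. Fluorescence (ex 320, em 430) was read at 0 and 20 min at room temperature. Delta was normalized to 5.8 microM ADEP and DMSO/no-enzyme controls.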
HEK293 tox: cytotoxic in the GLP-1 receptor inverse agonist counter-screen | HEK293 cAMP-luciferase reporter cells, luminescence, 24 h | AID 624418 | Potency, µM (doses to about 38.3 µM), usual class: inhibitors | 410,000 compounds, 0.13% hits;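 further: loss of luciferase light is scored as toxicity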
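Compound-treated cells are incubated 24 hr at 37 deg C under 5% CO2 after a 12 hour attachment period, then luciferase detection reagent is added and luminescence is measured following 12 min at room temperature; lowered signal indicates toxicity.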
D3 ag: activates the human D3 dopamine receptor; D3R DiscoveRx beta-arrestin cells, luminescence, 90 min; max activation, %; 410,000 compounds, 0.58% hits; AID 652048; in the data active means max activation above about 30%
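Cells at 1500/well, incubated overnight, then treated with pinned compounds (dopamine as control) for 90 min at 37 degrees C. DiscoveRx reagent added for 30 - 60 minutes at room temperature; luminescence read.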
GLP-1R agonist: activates the human GLP-1 receptor; P43220; HEK293 GLP-1R CRE-luciferase, luminescence, 4-6 h; cells express a hypersensitive GLP-1R form; Potency, µM (doses to about 45.6 µM), usual class: activators; 380,000 compounds, 0.007% hits; AID 624172
Hits are given with their value; 0 = inactive; ? = inconclusive; - = no result given; ! = a repeat was not active. Sampled rows, rich in hits. Any-hit rate of the full collection: about 5.7%. Unless noted, the call rests on the fitted dose curve; in most records, active means well fitted curve in the direction sought with a large enough effect; inconclusive means small, poorly fitted or top-dose-only effect, or another doubt; inactive means no such curve, though single readings can be large; an effect the other way counts as inactive or inconclusive.

SMILES	GLP-1R inv ag	D3 antag	ClpP mod	HEK293 tox	D3 ag	GLP-1R agonist
CN(C)c1ccc(C(=O)N2CCC2(C)C(=O)O)cc1 (centres undefined)	0	0	0	0	0	0
NNC(=O)c1sc2cc(C(F)(F)F)cnc2c1-c1cccs1	0	0	-	0	0	0
COc1ccc(-c2cc(C(F)(F)F)nc(SCCC(=O)NCc3ccccc3)n2)cc1	0	0	13µM	0	0	0
Cc1cc(SCC(=O)NC2(C#N)CCCCC2)nc2c(C)cccc12	10µM	0	31.6µM	0	0	0
O=C(c1ccco1)c1n[nH]nc1-c1ccccc1	0	-70	0	0	0	0
CCCN(CCC)CCNC(=O)C1CCCN(S(=O)(=O)c2cccc3nsnc23)C1 (centres undefined)	0	-	0	0	0	0
COc1ccc(CCNC(=O)CSc2ncc3c(n2)-c2cc(Cl)ccc2N(Cc2ccccc2)S3(=O)=O)cc1OC	0	-	0	0	0	-
Cc1cccnc1CCNCc1c(C(=O)N2C[C@@H](C)O[C@@H](C)C2)nc2ccc(Cl)cn12	0	-63	0	0	0	0
Cc1ccccc1-n1sc2cc(F)ccc2c1=O	?	0	-	4.5µM	0	0
CCOC(=O)N1CCc2c(sc3c2c(=O)n(-c2ccc(Cl)cc2)c(=O)n3CC(=O)Nc2ccccc2)C1	0	-	0	0	0	-
COc1ccc(OCC(=O)NCc2ccc3c(c2)CCN3C(=O)c2cccc(C)c2)cc1	?	-	0	?	0	-
Cc1ccc(C)c(N2CCN(CCCNC(=O)c3cnn(-c4ccc(F)cc4)c3C3CCN(C(=O)OC(C)(C)C)CC3)CC2)c1	0	-	0	0	0	-
CN(CCC#N)C(=O)COC(=O)c1nn(-c2ccccc2)c(=O)c2ccccc12	0	-57.8	-	0	0	0
COc1ccc(SCC(=O)Nc2ccc(N3CCN(C)CC3)c(F)c2)cc1	?	-56	-	0	0	0
Cc1ccc(-n2ncc3c(Nc4cccc(Cl)c4)ncnc32)c(C)c1	?	-	0	0	0	-
CCOC(=O)Cc1c(C)c2c(O)cc(O)cc2oc1=O	0	0	25µM	0	0	0
O=C(C(Cc1ccccc1)n1cccc1)N1CCN(c2cccc(Cl)c2)CC1 (centres undefined)	11.2µM	0	0	0	0	0
C[C@@H](C(=O)Nc1ccc2ccccc2c1)[C@H]1C[C@]1(C)[C@H](NC(=O)OCc1ccccc1)c1ccccc1	?	0	0	0	0	0
COC(=O)Cn1c(=NC(=O)c2ccc(S(=O)(=O)N3CCc4ccccc4C3)cc2)sc2cc(OC)ccc21	0	0	0	0	0	0
Cc1ccccc1CN1CCc2nc(Nc3ccc4c(c3)OCCO4)ncc2C1	0	-	0	0	0	-
O=C(O)CC(O)CC(O)/C=C/c1c(C2CC2)nc2ccccc2c1-c1ccc(F)cc1 (centres undefined)	-	-	-	-	-	0
COCc1cc(=O)[nH]c(SCCS(=O)(=O)c2ccc(Cl)cc2Cl)n1	?	-62	0	0	0	0
COCC(=O)Nc1cccc(-c2nc3cccnc3s2)c1	0	-	0	0	0	-
C=CCSc1nc2ccccc2n1C(=O)/C=C/c1ccc(OC)c(OC)c1	0	0	0	?	0	0
COc1ccc(CP(=O)(c2ccccc2)c2ccccc2)cc1	0	0	0	0	0	0
SMILES	GLP-1R inv ag	D3 antag	ClpP mod	HEK293 tox	D3 ag	GLP-1R agonist
CN1CCN(C2Cc3ccccc3Sc3cc(C(F)(F)F)ccc32)CC1 (centres undefined)	?	-96	-	?	0	0
COc1cc(OC)c(-c2nnc(-c3ccc(OC)c(OC)c3OC)o2)cc1OC	0	0	28.2µM	0	0	0
COCCNC(=O)C1(C)CCCN(Cc2ccc(-c3ccccc3)o2)C1 (centres undefined)	?	0	0	0	0	0
CC(Sc1nnnn1-c1ccc(Cl)cc1)C(=O)NCC(=O)Nc1ccc(F)c(F)c1F (centres undefined)	?	0	25.1µM	0	0	0
CCC(C(=O)Nc1c(C)cccc1C)n1c(-c2ccc(-c3ccccc3)cc2)nc2ccccc21 (centres undefined)	0	0	0	0	71	-
C#CCN(C[C@@H]1[C@@H](OC(=O)NCc2ccco2)[C@@H](OC(=O)NCc2ccco2)Cn2c(=O)ccc(=O)n21)S(=O)(=O)c1ccc(C)cc1	10µM	0	0	?	0	0
O=C(Cc1ccc(Cl)c(Cl)c1)Nc1ccccc1N1CCCC1	10µM	0	0	0	0	0
Cc1cc(C)n2nc(NCc3ccccc3Cl)nc2n1	0	-	0	0	0	-
CCOCCCNC(=O)c1c(NC(=O)c2nc(SCC)ncc2Cl)sc2c1CCCC2	-	-	0	-	-	-
CC(C)(Oc1ccc(Cl)cc1)C(=O)N(Cc1ccccc1)c1ccccn1	10µM	0	0	0	0	0
COc1ccc(CNC(=O)c2ccc3c(c2)N(C)C(=O)C2CCCCN32)cc1OC (centres undefined)	0	-	0	0	0	-
S=C(NCc1cccnc1)Nc1cc(Cl)cc(Cl)c1	10µM	0	0	0	0	0
CCOc1ccc(N2CC(C(=O)N3CCCCC3)CC2=O)cc1 (centres undefined)	0	0	-	0	0	0
CC1=NNC(=O)C1CC(=O)N/N=C/c1sccc1C (centres undefined)	0	0	-	0	0	0
CCN(CC)CCCN(Cc1cc2cc3c(cc2[nH]c1=O)OCCO3)C(=O)Nc1ccc(F)cc1	0	0	28µM	0	0	0
O=S(=O)(Nc1ccccc1N1CCCC1)c1ccccc1C(F)(F)F	?	0	0	0	0	0
C[C@]12CC[C@@H]3c4ccc(O)cc4C[C@@H](CCCCCCCCCS(=O)CCCC(F)(F)C(F)(F)F)[C@H]3[C@@H]1CC[C@@H]2O (some centres undefined)	-	-	-	-	0	-
Cc1ccc(C)c(N2CCN(CCCNC(=O)c3ccc4nc(CCc5ccccc5)oc4c3)CC2)c1	0	-	0	0	0	-
COc1cccc(C(=O)c2sc(NC(C)C)nc2N)c1	3.5µM	0	0	?	0	0
COc1cccc(S(=O)(=O)N(C)C[C@H]2Oc3ncc(Br)cc3C(=O)N([C@@H](C)CO)C[C@@H]2C)c1	0	0	0	0	0	0
O=C(Nc1ccc2oc(-c3ccccc3F)nc2c1)c1ccc2c(c1)OCCO2	0	0	28.2µM	?	0	0
COc1ccc(/C=C/C(=O)OCC(=O)c2c(N)n(C)c(=O)n(C)c2=O)cc1	0	0	0	0	0	0
O=C(Nc1ccc(OC(F)F)cc1)c1nc(S(=O)(=O)Cc2ccccc2F)ncc1Cl	-	-	0	-	-	-
COc1ccccc1-c1ccc(/C=C2/C=C(C)OC2=O)o1	0	0	31.6µM	0	0	0
Cc1ccc(C(=O)Oc2cc(C)n(C)c(=O)c2)cc1	0	0	?	0	34.5	0
O=C(OCn1ncc(Br)c(Br)c1=O)c1ccccc1Cl	?	-88.4	0	?	0	0
O=C(NCc1ccccc1Br)c1ccc2nc(N3CCCCC3)sc2c1	0	-	0	0	0	-
